High-throughput results from PubChem.
A selection: hits, their analogues and other compounds. The true share with any hit is near 12%.
Shiga toxin inh: inhibitors of Shiga toxin in Vero cells; Vero cells, Shiga toxin protein synthesis inhibition reporter; inhibition, % at 38.7 µM; hit rate 9.2% among 290,000; in the data active means inhibition mostly above about 28%, no sharp cut-off; inactive means mostly below about 43%; further: 0% is about no effect
Cycloheximide cs: counter-screen for Shiga toxin inhibitors: cycloheximide protein synthesis inhibition | max response, % | cell reporter, cycloheximide protein synthesis inhibition counterscreen | hit rate 12% among 300,000; in the data active means max response mostly above about 13%, no sharp cut-off; inactive means mostly below about 14%; further: read at 38.3 µM for the half of the compounds with a filed dose; 0% is about no effect
FMDV antiviral: antivirals against foot and mouth disease virus; FMDV antiviral cell-based qHTS; hit rate 1.2% among 410,000; Potency, µM (series often up to 57.9 µM), without a hit: top-dose activity change, negative = inhibition, hits mostly inhibitors; calls by dose curve; tested in HEK293T cells; further: read-out not given here; potency means the concentration at half of the fitted maximal effect; on the % scale 0 is the no-effect control and ±100 the full control effect; nearly all actives have a fitted effect of over 45% in size
Sm TGR inh: S. mansoni TGR enzyme inhibition | Q962Y6 | purified TGR, DTNB reduction, TNB absorbance 405 nm | Potency, µM (series often up to 114 µM), for inactives: at the top dose activity change, negative = inhibition, most hits filed as inhibitors | hit rate 3% among 360,000 | AID 485364; active means well fitted inhibition curve with a large enough effect; inconclusive means small, poorly fitted or top-dose-only effect; inactive means no such curve, though single readings can be large or run the other way; further: potency means the concentration at half of the fitted maximal effect; on the % scale 0 is the no-effect control and ±100 the full control effect; nearly all actives have a fitted effect of over 60% in size
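TGR 20 nM + NADPH 100 uM (dispensed conc.), cpd preinc 15 min RT; start with NADPH (500 uM addition) then DTNB (15 mM addition). Kinetic TNB absorbance, 405 nm filter. Four-parameter Hill fit across titration.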
An asterisk follows results filed as active; ? = inconclusive; . = not tested or not shown.

SMILES	Shiga toxin inh	Cycloheximide cs	FMDV antiviral	Sm TGR inh
CCOC(=O)c1ccc(CN2C(=O)c3ccccc3S2(=O)=O)cc1	28.4	6.7	16.2%	5.5%
CCC(C)NC(=O)c1cc(-c2ccccc2O)on1 (stereo not given)	84.4*	52.1*	106.2%	0.0%
COc1cccc(NC(=O)c2sc(-n3nc(C)c(Cc4ccccc4Cl)c3C)nc2C)c1	.	.	?	4.1%
COc1ccc(NC(=O)CCNS(=O)(=O)c2cccc3nsnc23)cc1Cl	.	.	13.9%	-8.8%
CCc1ccc(NC(=O)CSc2nncn2-c2cccnc2)cc1	150.9*	32.1*	89.2%	-3.9%
CCOC(=O)c1ccc(NC(=O)CS(=O)(=O)Cc2nc(-c3ccc(C)cc3)oc2C)cc1	.	.	3.0%	-28.9%
C[C@@H]1C(=O)CC2C(C)(C)CCC[C@]2(C)[C@@]1(O)CCc1ccoc1 (stereo not given in full)	.	.	-8.9%	.
COc1ccccc1N1CCN(C(=O)CCn2nc(C)c(S(=O)(=O)N3CCCC3)c2C)CC1	.	.	-23.3%	-15.6%
COc1ccccc1NC(=O)C1=C(C)Nc2ncnn2C1c1cccn1C (stereo not given)	.	.	-16.9%	-1.1%
C/C(CC(=O)Nc1ccc2c(c1)OCCO2)=N\NC(=O)Cc1ccc(Cl)cc1	129.2*	-1.7	-4.4%	1.4%
Fc1ccc(NC(=S)N2CCCc3ccccc32)cc1	51.2*	10.0	0.6%	-21.6%
CCOC(=O)C1Nc2ccc(C)cc2C2C=CCC12 (stereo not given)	.	.	-6.0%	.
CN(C)CCN(C(=O)c1ccc(S(=O)(=O)N2CCc3ccccc32)cc1)c1nc2ccc(F)cc2s1	79.3*	15.6	-0.5%	-21.4%
O=C(CN1CCN(S(=O)(=O)c2ccc(F)cc2)CC1)Nc1ccc2c(c1)OCCO2	31.4	-2.5	0.0%	-21.4%
CCN(CC)c1ccc(NC(=O)c2cccn2-c2nnc(N3CCCCC3)s2)c(C)c1	.	.	?	15.0%
Brc1ccccc1OCCCCCN1CCOCC1	134.6*	29.5*	16.5%	5.9%
Cn1cccc1C(=O)OCC(=O)Nc1ccc2c(c1)CCC2	63.3	24.7	70.3%	-6.2%
Cc1cc(C(c2ccc(C)o2)c2ccc(C)o2)c(O)c([N+](=O)[O-])c1	13.8	-2.9	?	44.7µM*
CN(C)CCNC(=O)CN1C(=O)CCn2nc(-c3cn(C)c4ccccc34)cc21	.	.	-7.4%	-1.9%
COc1cc(CN2CC(=O)N(c3ccccc3Cl)C2=S)cc(OC)c1OC	-5.9	0.9	31.6µM*	-1.7%
CCN1C(=O)[C@H]2[C@@H](c3ccc(-c4ccc(C(C)=O)cc4)c(OC)c3)N3CCCC[C@@]3(C(=O)OC)[C@H]2C1=O	.	.	-20.2%	.
COc1cc(=O)n2c(c1C(=O)N(C)Cc1nonc1C)CCN(C(=O)c1cccc(C)c1C)CC2	.	.	13.0%	.
Cc1ccc(NC(=O)Cn2cnc3onc(-c4ccc(F)cc4)c3c2=O)c(Cl)c1	.	.	-23.5%	26.2%
Cc1cc(OCc2cc(C(=O)NC(C)c3cnn(C)c3)no2)cc(C)c1Cl (stereo not given)	.	.	32.3%	.
Cc1ccc(S(=O)(=O)Nn2c(O)c(C=C3N=c4ccccc4=N3)sc2=S)cc1	4.5	-2.8	-9.3%	12.6µM*
SMILES	Shiga toxin inh	Cycloheximide cs	FMDV antiviral	Sm TGR inh
Cc1ccc(NC(=O)CC(=O)Nc2ccc(C)c(C)c2)cc1C	-7.9	-5.5	-1.6%	-1.3%
Cc1ccccc1NC(=O)CSc1cn[nH]n1	-7.2	-4.6	11.0%	-0.2%
CCCS(=O)(=O)N1CCC(C(=O)NCCOC)CC1	.	.	0.0%	3.9%
Cc1cccc(C(=O)Nc2cccc(-c3cnc4ccccc4n3)c2)c1	59.4	12.4	52.1%	-17.6%
O=c1c2ccccc2nc2sc3ccccc3n12	97.3*	20.0*	8.3%	-6.8%
COc1cc(SC)ccc1C(=O)Nc1nc2ccccc2[nH]1	-22.5	-12.3	0.0355µM*	-14.1%
CCCc1c(O)c2ccccc2[nH]c1=O	4.2	-1.7	-17.9%	-0.1%
Cc1cc(C(C)(C)C)ccc1OCCCCN1CCCC1	6.2	30.4*	-0.8%	11.1%
c1cnc(Oc2ccc3oc4ccccc4c3c2)nc1	56.1*	43.9*	21.8%	6.2%
Cc1ccc(NC(=O)c2csnn2)c(C)c1	31.5	21.6*	20.9%	-1.5%
Cc1ccc(C(=O)CCS(=O)(=O)c2ccc(F)cc2)cc1	26.1*	24.9*	6.3%	0.316µM*
O=c1c2c3c(sc2ncn1/N=C/c1ccccc1)CCCC3	63.7*	19.1*	53.8%	-0.5%
COc1cc(/C=C/c2ccc(O)cc2)cc(OC)c1	83.6*	55.8*	27.5%	-0.2%
COc1ccc(OC)c(NC(=O)CN(C)S(=O)(=O)c2ccc3[nH]c4c(c3c2)CCCC4)c1	.	.	0.0%	4.1%
Cc1cccc2nc(CSc3ccccc3C(=O)O)cn12	-5.4	9.4	29.8%	0.0%
O=C(Nc1cccc(N2CCC(NCc3cnn(-c4ccccc4)n3)CC2)c1)c1cccnc1	.	.	-16.3%	.
CNC(=O)c1nc(C)n(-c2cc(Cl)ccc2Cl)n1	42.0	28.5*	5.3%	5.9%
Cc1cc(C(=O)Nc2ccccc2-c2nc(CNC(=O)c3cc4ccccc4cn3)c(C)o2)c(C)o1	.	.	0.0%	.
Cn1cnnc1SCC(=O)Nc1ccc2ccccc2c1	.	.	24.3%	-16.5%
Cc1ccc(CNC(=O)CCC2CCCN(Cc3cccc4ncccc34)C2)o1 (stereo not given)	24.0	11.1*	-1.5%	-1.3%
CC(c1ccccc1)N1C(=O)/C(=C/c2ccncc2)SC1=S (stereo not given)	-6.1	0.7	31.6µM*	0.0%
O=C1C2C(c3ccccc3)C=CC(c3ccccc3)C2C(=O)N1CCCO (stereo not given)	-27.5	-9.1	31.6µM*	-12.2%
O=C(Nc1ccccc1F)C(=O)c1cn(CC(=O)N2CCCCC2)c2ccccc12	53.9*	32.7*	17.9%	-6.0%
Cc1ccc(NC(=O)CCc2nc3cccnc3n2-c2ccccc2)cc1Cl	.	.	-22.4%	-3.2%
c1ccc(CNc2cnccn2)cc1	-7.1	4.5	-1.3%	?
SMILES	Shiga toxin inh	Cycloheximide cs	FMDV antiviral	Sm TGR inh
Cc1nc2cc(NC(=O)[C@@H]3C[C@@H](Sc4ccccn4)CN3Cc3ccccc3)ccc2s1	.	.	20.7%	.
Cc1ccc(NC(=O)C(=O)c2c[nH]c3ccccc23)cc1	46.5*	33.0*	18.0%	7.6%
CN(C(=O)c1cc(-c2ccccc2)on1)C1CCCCC1	72.9*	36.6*	23.3%	-9.9%
CCOc1ccc(NC(=O)CN2CCN(c3ccc(Cl)cc3)CC2)cc1	.	.	-28.7%	0.0%
CCn1c(CNC(=O)Cc2ccc(OC)cc2)nnc1SCC(=O)c1ccccc1	-15.2	-0.2	2.5%	31.6µM*
C/C(N)=C(/C#N)C(=O)CSc1nnc(-c2ccccc2Br)o1	126.3*	54.2*	-18.1%	4.2%
COc1ccc2c(c1)c1c(c(=O)n(-c3cccc(C)c3)c(=O)n1CC(=O)N1CCCC1)n2C	.	.	-22.9%	0.8%
O=C(Nc1ccc(Cl)cc1)c1ccc(S(=O)(=O)N2CCOCC2)cc1	23.2	-9.0	8.8%	3.0%
